Active and inactive are the calls of the source. Rule for the calls: active = hit-call score of the fitted dose curve at least 0.9, where 1 is the maximum; inactive = score below 0.9.
What was measured:
[1] = ATG_CRE_CIS: Attagene CIS-FACTORIAL HepG2 Assay for human cAMP Responsive Element (CRE) binding protein 3 (AID 2282926); details: HepG2 CRE cis-reporter, Attagene multiplexed mRNA; actives raise or lower the signal
Summary of the method: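 Readout: fluorescently labelled reporter transcripts resolved by capillary electrophoresis after RT-PCR, taken 24 h post-dosing in transfected HepG2. Endogenous transcription factor activity drives each cis-element reporter; gain or loss of signal fitted relative to DMSO control.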

[2] = biological target: CCAAT/enhancer-binding protein beta (Homo sapiens) (UniProt P17676); experiment: ATG_C_EBP_CIS: Attagene CIS-FACTORIAL HepG2 Assay for human CCAAT/Enhancer Binding Protein (C/EBP) beta (AID 2282927); details: HepG2 Attagene cis-factorial transcription factor reporter; actives raise or lower the signal
Summary of the method: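 Chemical-treated HepG2 cells (24 h) bearing cis-regulated reporter constructs were processed for total RNA, then reverse transcription, PCR amplification, fluorescent primer extension and fragment analysis; gain- and loss-of-signal were fitted against DMSO.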

[3] = ATG_CMV_CIS: Attagene CIS-FACTORIAL HepG2 Assay for human CMV (Internal Marker) (AID 2282928); details: HepG2 CMV promoter reporter, transcription factor profiling; actives raise or lower the signal;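 note: endpoint acts as a background internal control marker rather than a target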
Summary of the method: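 24 h chemical treatment, HepG2 with transient multi-reporter transfection; RNA → oligo(dT) RT → PCR → 6-FAM extension → HpaI digest → CE fluorescence. Bidirectional fit, DMSO negative control.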

[4] = ATG_DR4_LXR_CIS: Attagene CIS-FACTORIAL HepG2 Assay for human Liver X Receptor (LXR), DR4 submotif (AID 2282929); details: HepG2 Attagene DR4 cis-reporter, mRNA transcription; actives raise or lower the signal
Summary of the method: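 DR4 cis-reporter in HepG2, 24 h exposure. Detection: RT-PCR, 6-FAM labelling, CE fragment analysis. Endpoint fitted bidirectionally, DMSO = baseline.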

[5] = biological target: Aryl hydrocarbon receptor (Homo sapiens) (UniProt P35869); experiment: ATG_Ahr_CIS: Attagene CIS-FACTORIAL HepG2 Assay for human Aryl Hydrocarbon Receptor (Ahr) (AID 2282930); details: HepG2 AhR cis-factorial reporter transcription; actives raise or lower the signal
Summary of the method: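 Following 24 h of chemical dosing, transfected HepG2 liver cells with cis-driven reporter units were lysed for RNA; reporter mRNA was quantified via RT-PCR and capillary electrophoresis, and responses fitted bidirectionally from DMSO.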

[6] = ATG_AP_1_CIS: Attagene CIS-FACTORIAL HepG2 Assay for human Activator Protein 1 (AP-1) (AID 2282931); details: HepG2 Attagene cis-factorial AP-1 reporter mRNA; actives raise or lower the signal
Summary of the method: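 Cis-regulated reporter units transiently expressed in HepG2 report endogenous transcription-factor activity. Signal: reporter mRNA at 24 h, via RT-PCR and fluorescent capillary electrophoresis. Endpoint derived by bidirectional fitting, DMSO as negative control.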

[7] = ATG_AP_2_CIS: Attagene CIS-FACTORIAL HepG2 Assay for human Activator Protein 2 (AP-2) (AID 2282932); details: HepG2 AP-2 cis-reporter, Attagene transcription factor profiling; actives raise or lower the signal
Summary of the method: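 Cells (HepG2) transfected with promoter-driven reporter constructs, treated 24 h. Total RNA reverse-transcribed, reporter cDNA PCR-amplified, FAM-labelled by primer extension, digested, resolved by capillary electrophoresis. Activity fitted both directions versus DMSO.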

[8] = biological target: Transcription factor E2F1 (Homo sapiens) (UniProt Q01094); experiment: ATG_E2F_CIS: Attagene CIS-FACTORIAL HepG2 Assay for human E2F Transcription Factor 1 (AID 2282935); details: HepG2 Attagene cis-reporter, E2F reporter RNA transcripts; actives raise or lower the signal
Summary of the method: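 First, HepG2 cells were transfected with reporter transcription units. Next, they were dosed for 24 h. Then RNA was isolated, converted to cDNA, PCR-amplified, FAM-labeled, HpaI-digested and analyzed by capillary electrophoresis.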

[9] = ATG_E_Box_CIS: Attagene CIS-FACTORIAL HepG2 Assay for human Enhancer Box (E-box) (AID 2282936); details: HepG2 E-box cis-reporter transcription, actives raise or lower the signal
Summary of the method: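 Endogenous transcription factor activity was sensed in human HepG2 liver cells through transfected cis-promoter reporter units. After 24 h of dosing, total RNA was reverse-transcribed and reporter cDNA resolved by capillary electrophoresis.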

[10] = ATG_M_61_CIS: Attagene CIS-FACTORIAL HepG2 Assay for M61 Transcription Factor (Internal Marker) (AID 2282937); details: HepG2 Attagene CIS-FACTORIAL M61 internal marker reporter; actives raise or lower the signal
Summary of the method: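 Background-control endpoint: HepG2 cells with cis-regulated reporter constructs, 24 h exposure, reporter mRNA detected via fluorescent primer extension and capillary electrophoresis; values from bidirectional fitting with DMSO baseline.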

[11] = ATG_EGR_CIS: Attagene CIS-FACTORIAL HepG2 Assay for human Early Growth Response 1 (EGR1) (AID 2282938); details: HepG2 Attagene CIS-FACTORIAL EGR reporter mRNA; actives raise or lower the signal
Summary of the method: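 Endpoint derived by bidirectional fitting versus DMSO vehicle. Method: cis-promoter reporter units transfected into HepG2, 24 h dosing, RNA isolation, RT-PCR with 6-FAM primer extension and HpaI digestion, then capillary electrophoresis fluorescence detection.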

[12] = ATG_M_19_CIS: Attagene CIS-FACTORIAL HepG2 Assay for M19 Transcription Factor (Internal Marker) (AID 2282939); details: HepG2 Attagene CIS-FACTORIAL M19 internal marker reporter; actives raise or lower the signal
Summary of the method: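 Background-control endpoint from a multiplexed HepG2 reporter panel. Cells carrying cis-regulated reporter constructs are treated 24 h, then reporter transcripts are amplified, fluorescently labelled and sized by capillary electrophoresis. DMSO defines baseline.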

[13] = ATG_ERE_CIS: Attagene CIS-FACTORIAL HepG2 Assay for Estrogen Response Element (ERE) (AID 2282940); details: HepG2 ERE cis-reporter, Attagene RNA transcript; actives raise or lower the signal
Summary of the method: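 Cells used were human hepatoma HepG2, transfected with multiple reporter transcription units under cis-regulatory promoters. Reporter mRNA, read 24 h post-dosing via fluorescent RT-PCR products on capillary electrophoresis, was fitted bidirectionally relative to DMSO.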

[14] = ATG_Ets_CIS: Attagene CIS-FACTORIAL HepG2 Assay for human Erythroblast Transformation Specific (ETS) (AID 2282941); details: HepG2 ETS cis-reporter transcription, actives raise or lower the signal
Summary of the method: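 Cis-regulated reporter mRNA induction in HepG2 (transient transfection), 24 h exposure, RT-PCR plus capillary electrophoresis detection; DMSO serves as negative control and baseline.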

[15] = biological target: Hepatocyte nuclear factor 3-beta (Homo sapiens) (UniProt Q9Y261); experiment: ATG_FoxA2_CIS: Attagene CIS-FACTORIAL HepG2 Assay for human Forkhead box A2 (FOXA2) (AID 2282942); details: HepG2 cis-reporter transcription factor activity, 24 h; actives raise or lower the signal
Summary of the method: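 Measured: reporter mRNA induction or loss in HepG2 transiently carrying multiple cis-regulated reporter units, 24 h after dosing. Quantified by RT-PCR plus capillary electrophoresis, normalised to DMSO.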

[16] = ATG_FoxO_CIS: Attagene CIS-FACTORIAL HepG2 Assay for human Forkhead box O (FoxO) (AID 2282943); details: HepG2 Attagene cis-reporter, FoxO element, mRNA; actives raise or lower the signal
Summary of the method: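 24 h chemical exposure, HepG2 with transient cis-MRTU transfection. RNA extraction, oligo(dT) RT, reporter-specific PCR, primer-extension labelling, HpaI digestion, CE fragment analysis; bidirectional fit, DMSO baseline.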

[17] = ATG_GATA_CIS: Attagene CIS-FACTORIAL HepG2 Assay for human GATA Binding Protein (AID 2282944); details: HepG2 GATA cis-element reporter, Attagene multiplex mRNA; actives raise or lower the signal
Summary of the method: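 Endogenous transcription factor activity was captured through cis-promoter-driven reporters in transfected HepG2 cells. After 24 h exposure, reporter transcripts were quantified by RT-PCR with fluorescent capillary electrophoresis, and responses fitted both directions against DMSO.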

[18] = ATG_GLI_CIS: Attagene CIS-FACTORIAL HepG2 Assay for human Zinc Finger Protein GLI1 (AID 2282945); details: HepG2, Attagene cis-factorial reporter mRNA, GLI element; actives raise or lower the signal
Summary of the method: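 HepG2 cells transiently transfected with cis-promoter multiplexed reporter units report endogenous transcription factor activity. After 24 h chemical exposure, reporter mRNA was quantified by RT-PCR, 6-FAM labelling, HpaI digestion and capillary electrophoresis, with bidirectional fitting against DMSO.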

[19] = ATG_BRE_CIS: Attagene CIS-FACTORIAL HepG2 Assay for human Bone Morphogenetic Protein (BMP) Response Element (BRE) (AID 2282933); details: HepG2 BMP response element reporter, Attagene transcription factor profiling; actives raise or lower the signal
Summary of the method: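 Endogenous transcription factor activity at a BMP response element was monitored in transfected HepG2 cells 24 h after dosing. Fluorescent RT-PCR products were resolved by capillary electrophoresis, and activity was fitted in both directions versus DMSO.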

[20] = biological target: Retinoic acid receptor alpha (Homo sapiens) (UniProt P10276); experiment: ATG_DR5_RAR_CIS: Attagene CIS-FACTORIAL HepG2 Assay for human Retinoic Acid Receptor Alpha (RARE), DR5 submotif (AID 2282934); details: HepG2 Attagene cis-factorial RARE DR5 reporter, mRNA; actives raise or lower the signal
Summary of the method: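 Transfected HepG2 reporter cells are exposed to chemicals for 24 h. Then RNA is extracted and the DR5 element reporter transcript is measured by RT-PCR and capillary electrophoresis, with bidirectional curve fitting relative to DMSO.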

Measured: AC50

Sequence of Transcription factor E2F1 (Homo sapiens) (Q01094 whole entry, looked up): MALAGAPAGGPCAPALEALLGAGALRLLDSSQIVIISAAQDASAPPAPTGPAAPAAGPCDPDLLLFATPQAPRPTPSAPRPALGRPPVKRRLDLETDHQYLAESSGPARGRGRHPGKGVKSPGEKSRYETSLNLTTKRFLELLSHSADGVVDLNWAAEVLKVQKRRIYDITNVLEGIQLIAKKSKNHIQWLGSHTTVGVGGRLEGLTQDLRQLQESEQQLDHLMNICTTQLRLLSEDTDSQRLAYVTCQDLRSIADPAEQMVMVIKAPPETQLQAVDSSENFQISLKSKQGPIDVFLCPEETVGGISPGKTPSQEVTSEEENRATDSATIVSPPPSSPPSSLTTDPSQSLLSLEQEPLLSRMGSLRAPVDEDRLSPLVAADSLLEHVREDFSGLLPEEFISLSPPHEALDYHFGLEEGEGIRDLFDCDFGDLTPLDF
Sequence of Aryl hydrocarbon receptor (Homo sapiens) (P35869 whole entry, looked up): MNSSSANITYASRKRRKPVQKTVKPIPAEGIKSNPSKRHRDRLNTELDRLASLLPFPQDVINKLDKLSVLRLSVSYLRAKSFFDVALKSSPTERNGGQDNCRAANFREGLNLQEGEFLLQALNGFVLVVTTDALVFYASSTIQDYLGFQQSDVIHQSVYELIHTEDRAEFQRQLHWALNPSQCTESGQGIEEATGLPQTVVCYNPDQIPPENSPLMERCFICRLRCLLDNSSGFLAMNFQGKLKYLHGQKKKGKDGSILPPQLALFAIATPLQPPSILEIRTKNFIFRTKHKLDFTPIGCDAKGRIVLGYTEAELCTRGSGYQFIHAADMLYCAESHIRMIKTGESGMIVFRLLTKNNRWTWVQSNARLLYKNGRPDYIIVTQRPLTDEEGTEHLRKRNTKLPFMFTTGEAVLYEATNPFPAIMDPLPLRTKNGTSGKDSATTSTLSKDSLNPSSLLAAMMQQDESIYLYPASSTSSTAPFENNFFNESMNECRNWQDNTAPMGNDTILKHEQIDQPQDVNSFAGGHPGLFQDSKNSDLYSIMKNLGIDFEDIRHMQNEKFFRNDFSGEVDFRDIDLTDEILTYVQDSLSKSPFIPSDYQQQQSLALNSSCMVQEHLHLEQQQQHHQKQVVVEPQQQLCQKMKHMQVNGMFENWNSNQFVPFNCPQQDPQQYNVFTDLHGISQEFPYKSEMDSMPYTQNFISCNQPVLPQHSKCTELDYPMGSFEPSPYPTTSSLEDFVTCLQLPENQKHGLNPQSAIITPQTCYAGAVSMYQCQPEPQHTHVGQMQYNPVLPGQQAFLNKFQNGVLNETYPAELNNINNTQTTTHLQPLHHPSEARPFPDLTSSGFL
Sequence of CCAAT/enhancer-binding protein beta (Homo sapiens) (P17676 whole entry, looked up, the tested form may be a part): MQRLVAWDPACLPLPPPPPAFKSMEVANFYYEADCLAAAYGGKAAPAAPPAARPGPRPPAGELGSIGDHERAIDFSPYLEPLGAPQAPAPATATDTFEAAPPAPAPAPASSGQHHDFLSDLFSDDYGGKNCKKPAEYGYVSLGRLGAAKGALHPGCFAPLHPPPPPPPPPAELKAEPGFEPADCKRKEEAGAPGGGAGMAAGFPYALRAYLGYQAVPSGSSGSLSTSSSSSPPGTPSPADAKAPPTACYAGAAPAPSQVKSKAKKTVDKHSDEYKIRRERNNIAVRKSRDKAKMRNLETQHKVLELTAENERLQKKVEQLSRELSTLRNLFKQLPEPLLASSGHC
Sequence of Hepatocyte nuclear factor 3-beta (Homo sapiens) (Q9Y261 whole entry, looked up): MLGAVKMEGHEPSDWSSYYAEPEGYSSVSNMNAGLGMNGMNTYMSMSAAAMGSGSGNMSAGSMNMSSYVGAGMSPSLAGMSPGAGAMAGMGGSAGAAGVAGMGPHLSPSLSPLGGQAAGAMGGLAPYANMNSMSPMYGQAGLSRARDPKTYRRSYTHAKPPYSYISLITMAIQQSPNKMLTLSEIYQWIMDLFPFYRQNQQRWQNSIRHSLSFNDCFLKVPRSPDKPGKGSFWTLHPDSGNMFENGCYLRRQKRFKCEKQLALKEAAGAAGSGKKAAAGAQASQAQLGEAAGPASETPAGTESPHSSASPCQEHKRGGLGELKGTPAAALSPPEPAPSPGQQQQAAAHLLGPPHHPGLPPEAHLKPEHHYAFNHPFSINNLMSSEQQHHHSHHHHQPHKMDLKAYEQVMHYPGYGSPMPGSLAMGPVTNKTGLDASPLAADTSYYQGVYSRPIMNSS
Sequence of Retinoic acid receptor alpha (Homo sapiens) (P10276 whole entry, looked up): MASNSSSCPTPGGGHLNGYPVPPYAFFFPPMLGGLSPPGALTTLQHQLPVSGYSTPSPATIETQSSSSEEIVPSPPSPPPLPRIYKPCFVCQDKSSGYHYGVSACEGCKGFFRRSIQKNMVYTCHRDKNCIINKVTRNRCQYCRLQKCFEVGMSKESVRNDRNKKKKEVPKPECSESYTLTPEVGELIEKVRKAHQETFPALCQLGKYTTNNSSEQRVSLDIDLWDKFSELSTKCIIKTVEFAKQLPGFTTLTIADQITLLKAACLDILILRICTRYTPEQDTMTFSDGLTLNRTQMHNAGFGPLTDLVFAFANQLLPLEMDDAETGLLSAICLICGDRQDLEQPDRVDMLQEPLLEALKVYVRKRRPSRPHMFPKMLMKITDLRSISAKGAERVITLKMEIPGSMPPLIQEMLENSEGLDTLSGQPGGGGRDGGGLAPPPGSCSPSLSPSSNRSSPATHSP

CN(C)CCCN
not listed: [19] | [20]
inactive: all other assays above

NC(=O)c1ccccc1Cl
active: [1] 61.2 µM | [6] 27 µM | [9] 61.1 µM | [11] 67.2 µM | [18] 139 µM
not listed: [7] | [20]
inactive: all other assays above

CC1(C)[C@@H]2CC[C@@]1(C)[C@H](O)C2
not listed: [13] | [19] | [20]
inactive: all other assays above

CCOC(=S)SSC(=S)OCC
not listed: [7] | [20]
inactive: all other assays above

OCCCCCO
not listed: [19] | [20]
inactive: all other assays above

O=S(=O)(O)c1ccc(O)c2ncccc12
active: [5] 37.5 µM
not listed: [9] | [19] | [20]
inactive: all other assays above

CSc1nc(NC2CC2)nc(NC(C)(C)C)n1
active: [3] 60.5 µM | [6] 47.5 µM
not listed: [9] | [13] | [20]
inactive: all other assays above

O=C(O)c1cccc([N+](=O)[O-])c1
not listed: [12] | [13] | [19] | [20]
inactive: all other assays above

CCCc1c(OCCCOc2ccc(OCC(=O)O)cc2)ccc(C(C)=O)c1O
active: [3] 64.1 µM | [19] 137 µM | [11] 31.8 µM | [13] 365 nM
not listed: [9] | [12] | [14] | [20]
inactive: all other assays above

C=O
not listed: [13] | [19] | [20]
inactive: all other assays above

O=C(O)CCCCC1CCSS1 (configuration not stated)
not listed: [9] | [12] | [20]
inactive: all other assays above

Cc1cccc(Nc2ccccc2C(=O)O)c1C
not listed: [13] | [19] | [20]
inactive: all other assays above

Cc1ccc(C=O)s1
not listed: [7] | [13] | [16]
inactive: all other assays above

C[C@H]1C[C@H]2[C@@H]3CCC4=CC(=O)C=C[C@]4(C)[C@@]3(F)[C@@H](O)C[C@]2(C)[C@@]1(O)C(=O)COP(=O)(O)O
not listed: [9] | [20]
inactive: all other assays above

O=[N+]([O-])c1cc(C(F)(F)F)ccc1Cl
not listed: [9] | [13] | [15] | [19] | [20]
inactive: all other assays above

C=CC(=O)NCOCC(C)C
not listed: [9] | [13] | [19] | [20]
inactive: all other assays above
